Of roughly 8,800 targets only a part is listed; those with a hit were picked by preference. About 0.5% of all pairs of compound and target were hits. Unmarked numbers belong to inactive results.

UniProt Q15054, sequence (Q15054 whole entry, looked up): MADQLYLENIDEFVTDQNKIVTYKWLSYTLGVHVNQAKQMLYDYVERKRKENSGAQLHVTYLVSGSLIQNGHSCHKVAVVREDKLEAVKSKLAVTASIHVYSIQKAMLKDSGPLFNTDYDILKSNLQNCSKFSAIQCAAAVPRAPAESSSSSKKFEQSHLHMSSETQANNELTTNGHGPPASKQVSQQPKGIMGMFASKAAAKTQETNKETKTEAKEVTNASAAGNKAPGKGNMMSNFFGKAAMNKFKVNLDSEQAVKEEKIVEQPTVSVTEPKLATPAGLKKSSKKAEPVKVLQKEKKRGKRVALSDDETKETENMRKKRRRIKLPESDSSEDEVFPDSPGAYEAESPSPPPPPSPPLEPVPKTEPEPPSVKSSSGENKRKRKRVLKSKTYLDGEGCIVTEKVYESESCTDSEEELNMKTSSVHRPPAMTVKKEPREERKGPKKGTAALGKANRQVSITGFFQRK
UniProt Q8NA72, sequence (Q8NA72 whole entry, looked up): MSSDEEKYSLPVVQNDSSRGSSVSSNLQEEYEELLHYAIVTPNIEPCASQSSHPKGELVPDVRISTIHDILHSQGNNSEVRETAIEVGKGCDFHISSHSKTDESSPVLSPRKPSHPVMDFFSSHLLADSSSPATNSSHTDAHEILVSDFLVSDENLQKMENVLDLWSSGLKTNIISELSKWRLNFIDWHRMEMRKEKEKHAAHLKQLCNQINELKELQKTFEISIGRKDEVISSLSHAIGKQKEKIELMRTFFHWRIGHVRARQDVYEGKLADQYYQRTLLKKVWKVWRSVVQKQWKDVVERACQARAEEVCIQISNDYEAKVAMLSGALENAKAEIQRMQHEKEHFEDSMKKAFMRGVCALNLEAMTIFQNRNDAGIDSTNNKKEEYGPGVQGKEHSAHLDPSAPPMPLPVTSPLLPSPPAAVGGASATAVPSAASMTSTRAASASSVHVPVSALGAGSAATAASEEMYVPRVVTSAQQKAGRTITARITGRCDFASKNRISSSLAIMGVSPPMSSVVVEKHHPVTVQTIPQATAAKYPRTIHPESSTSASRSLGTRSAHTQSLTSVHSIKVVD
UniProt Q93096, sequence (Q93096 whole entry, looked up): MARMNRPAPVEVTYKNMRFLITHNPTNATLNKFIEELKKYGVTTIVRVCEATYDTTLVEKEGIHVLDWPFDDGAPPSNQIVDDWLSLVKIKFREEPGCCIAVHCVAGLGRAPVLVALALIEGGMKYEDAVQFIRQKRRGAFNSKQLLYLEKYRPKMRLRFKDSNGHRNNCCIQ
UniProt Q8N8N7, sequence (Q8N8N7 whole entry, looked up): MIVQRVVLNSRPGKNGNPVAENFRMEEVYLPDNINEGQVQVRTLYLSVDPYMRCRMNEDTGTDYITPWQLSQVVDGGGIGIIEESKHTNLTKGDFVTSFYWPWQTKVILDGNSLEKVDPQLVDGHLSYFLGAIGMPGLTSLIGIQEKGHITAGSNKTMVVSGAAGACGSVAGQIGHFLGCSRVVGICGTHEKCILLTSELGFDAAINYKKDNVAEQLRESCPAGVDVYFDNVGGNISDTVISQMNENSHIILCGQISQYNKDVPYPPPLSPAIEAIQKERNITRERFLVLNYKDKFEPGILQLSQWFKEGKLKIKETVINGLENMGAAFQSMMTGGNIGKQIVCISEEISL
UniProt Q8IZ21, sequence (Q8IZ21 whole entry, looked up): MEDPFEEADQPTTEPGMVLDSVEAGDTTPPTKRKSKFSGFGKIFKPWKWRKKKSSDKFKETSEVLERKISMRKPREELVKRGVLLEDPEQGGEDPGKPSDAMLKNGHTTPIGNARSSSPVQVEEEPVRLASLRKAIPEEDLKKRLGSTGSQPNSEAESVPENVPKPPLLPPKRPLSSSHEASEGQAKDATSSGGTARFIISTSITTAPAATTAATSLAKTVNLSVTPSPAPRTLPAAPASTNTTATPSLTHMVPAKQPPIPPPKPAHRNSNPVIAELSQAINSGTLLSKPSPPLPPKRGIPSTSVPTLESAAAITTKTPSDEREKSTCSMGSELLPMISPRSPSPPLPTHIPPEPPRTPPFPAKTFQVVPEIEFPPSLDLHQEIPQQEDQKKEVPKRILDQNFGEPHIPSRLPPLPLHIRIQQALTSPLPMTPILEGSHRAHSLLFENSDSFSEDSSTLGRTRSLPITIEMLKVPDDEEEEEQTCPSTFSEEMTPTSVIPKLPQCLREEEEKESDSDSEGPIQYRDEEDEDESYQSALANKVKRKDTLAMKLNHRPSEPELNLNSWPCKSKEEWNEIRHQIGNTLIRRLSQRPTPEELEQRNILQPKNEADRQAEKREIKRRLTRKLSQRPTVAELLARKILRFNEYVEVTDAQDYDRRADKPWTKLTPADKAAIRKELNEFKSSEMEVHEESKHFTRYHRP
UniProt Q9HBH1, sequence (Q9HBH1 whole entry, looked up): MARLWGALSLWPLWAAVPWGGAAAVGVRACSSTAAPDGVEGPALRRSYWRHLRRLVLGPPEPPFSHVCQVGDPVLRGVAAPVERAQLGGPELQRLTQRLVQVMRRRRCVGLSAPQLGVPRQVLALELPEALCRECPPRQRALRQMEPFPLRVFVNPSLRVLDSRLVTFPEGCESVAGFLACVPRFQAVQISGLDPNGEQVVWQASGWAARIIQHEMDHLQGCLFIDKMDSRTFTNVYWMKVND
UniProt P14314, sequence (P14314 whole entry, looked up): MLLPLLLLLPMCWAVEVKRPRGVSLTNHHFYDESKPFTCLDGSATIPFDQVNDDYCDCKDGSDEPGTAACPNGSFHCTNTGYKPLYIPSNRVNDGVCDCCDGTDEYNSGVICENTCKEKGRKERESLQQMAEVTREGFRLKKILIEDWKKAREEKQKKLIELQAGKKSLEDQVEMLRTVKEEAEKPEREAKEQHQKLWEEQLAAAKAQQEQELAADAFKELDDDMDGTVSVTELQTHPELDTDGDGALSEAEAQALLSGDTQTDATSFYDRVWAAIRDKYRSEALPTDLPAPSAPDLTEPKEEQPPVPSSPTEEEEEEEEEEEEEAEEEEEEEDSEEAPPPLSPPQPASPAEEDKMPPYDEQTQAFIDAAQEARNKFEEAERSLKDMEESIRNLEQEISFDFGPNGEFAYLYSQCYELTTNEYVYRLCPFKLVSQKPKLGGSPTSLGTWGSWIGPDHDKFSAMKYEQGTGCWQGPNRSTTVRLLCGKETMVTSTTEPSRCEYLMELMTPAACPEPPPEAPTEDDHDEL
UniProt O14744, sequence (O14744 whole entry, looked up): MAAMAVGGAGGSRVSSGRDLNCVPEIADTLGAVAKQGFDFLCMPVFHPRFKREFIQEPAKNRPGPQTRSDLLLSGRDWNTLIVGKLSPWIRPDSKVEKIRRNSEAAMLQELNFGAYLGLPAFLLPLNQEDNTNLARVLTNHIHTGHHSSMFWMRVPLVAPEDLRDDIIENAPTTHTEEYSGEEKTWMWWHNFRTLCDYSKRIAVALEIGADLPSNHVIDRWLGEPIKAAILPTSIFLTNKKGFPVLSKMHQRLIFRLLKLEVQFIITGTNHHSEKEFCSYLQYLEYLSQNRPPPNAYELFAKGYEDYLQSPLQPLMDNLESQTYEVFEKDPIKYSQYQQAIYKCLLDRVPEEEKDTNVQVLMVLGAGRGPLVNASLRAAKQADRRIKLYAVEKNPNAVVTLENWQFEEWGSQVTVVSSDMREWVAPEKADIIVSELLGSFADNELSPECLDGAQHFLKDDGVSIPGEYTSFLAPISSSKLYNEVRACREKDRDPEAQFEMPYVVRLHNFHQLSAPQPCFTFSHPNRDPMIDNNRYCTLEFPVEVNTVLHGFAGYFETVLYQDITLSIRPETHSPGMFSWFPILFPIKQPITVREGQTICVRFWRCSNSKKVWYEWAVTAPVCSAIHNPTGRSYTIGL
UniProt O75334, sequence (O75334 whole entry, looked up): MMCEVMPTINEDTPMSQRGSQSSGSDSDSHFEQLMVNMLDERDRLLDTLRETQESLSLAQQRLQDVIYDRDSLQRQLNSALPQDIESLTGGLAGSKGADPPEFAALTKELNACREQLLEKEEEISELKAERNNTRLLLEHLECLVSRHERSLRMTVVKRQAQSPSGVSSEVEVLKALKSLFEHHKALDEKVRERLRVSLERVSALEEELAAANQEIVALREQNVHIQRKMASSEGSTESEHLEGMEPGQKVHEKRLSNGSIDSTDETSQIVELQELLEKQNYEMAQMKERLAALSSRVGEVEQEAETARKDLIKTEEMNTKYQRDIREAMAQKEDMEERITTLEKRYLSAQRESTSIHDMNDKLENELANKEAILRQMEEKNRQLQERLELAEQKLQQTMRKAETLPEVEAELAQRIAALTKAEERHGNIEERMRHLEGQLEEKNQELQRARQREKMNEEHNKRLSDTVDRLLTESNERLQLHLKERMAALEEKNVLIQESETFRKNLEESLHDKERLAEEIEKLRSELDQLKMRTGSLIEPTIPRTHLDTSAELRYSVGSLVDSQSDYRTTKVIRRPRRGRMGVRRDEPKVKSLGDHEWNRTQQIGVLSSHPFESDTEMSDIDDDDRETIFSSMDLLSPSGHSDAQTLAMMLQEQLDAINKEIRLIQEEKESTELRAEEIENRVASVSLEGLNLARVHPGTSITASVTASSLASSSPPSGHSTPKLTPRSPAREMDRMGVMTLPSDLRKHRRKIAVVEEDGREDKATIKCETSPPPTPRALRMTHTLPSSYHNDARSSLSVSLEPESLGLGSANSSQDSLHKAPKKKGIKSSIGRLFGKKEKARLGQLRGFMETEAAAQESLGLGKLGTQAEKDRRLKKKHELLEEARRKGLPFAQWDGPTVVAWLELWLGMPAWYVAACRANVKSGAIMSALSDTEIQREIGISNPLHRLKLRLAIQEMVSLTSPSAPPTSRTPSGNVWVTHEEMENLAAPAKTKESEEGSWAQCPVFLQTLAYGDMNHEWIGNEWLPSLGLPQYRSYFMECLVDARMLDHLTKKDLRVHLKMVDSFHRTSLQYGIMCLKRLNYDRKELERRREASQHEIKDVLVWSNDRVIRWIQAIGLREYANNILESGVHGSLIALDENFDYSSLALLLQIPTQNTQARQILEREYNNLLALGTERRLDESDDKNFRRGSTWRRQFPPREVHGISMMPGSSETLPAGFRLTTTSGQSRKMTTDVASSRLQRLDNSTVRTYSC

Compound in the assay: CNc1nc(-c2ccc3c(N)n[nH]c3c2)cc(N2C[C@@H](C(=O)NC3CCCCC3)CC[C@H]2C)n1
The experiment in a line: log2 fold change, soluble protein after heating vs DMSO (PISA); higher = thermal stabilisation; K562 lysate, 10 uM; active = over 0.2 and 3.5 SD of the protein, either way, in both replicates (recomputed). The gist of the method: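 Following dounce homogenisation of K562 pellets in PBS pH 7.4 with 1 mM MgCl2, crude extract at 1 mg/mL protein was incubated for 30 min with 10 μM compound. Aliquots were then heated for 3 min over 48°C-58°C and pooled, NP-40 was added to 0.5% at 4°C, and soluble protein was recovered as the supernatant at 21,000xg for 90 min. Channel-sum-equalised TMTpro 16plex LC-MS/MS quantified this protein. Each value, from duplicates, is a log-two fold change in thermal stability relative to solvent controls.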
As for PHACTR4 isoform 2 (UniProt Q8IZ21), the log2 fold change was 0.1.
PTGR2 (UniProt Q8N8N7): the log2 fold change was -0.021.
In the case of PRMT5 (UniProt O14744), the log2 fold change was 0.013.
The figure for PCYT1B (UniProt Q9Y5K3) is 0.086.
Then POC5 (UniProt Q8NA72), with 0.06.
For PFKP (UniProt Q01813), the log2 fold change was -0.016.
Consider PDF (UniProt Q9HBH1), for which the log2 fold change is 0.011.
For the target PYCR2 (UniProt Q96C36), the log2 fold change was 0.011.
In the case of PDE2A (UniProt O00408), the log2 fold change was 0.028.
Then PRKACA (UniProt P17612), with 0.082; and PTPN2 (UniProt P17706), with 0.005; and PPFIA2 (UniProt O75334), with -0.026.
PTP4A1 (UniProt Q93096): the log2 fold change is 0.023.
The figure for PDXDC1 (UniProt Q6P996) is 0.088; for PRKCSH isoform 2 (UniProt P14314) it is -0.05; for POLD3 (UniProt Q15054) it is -0.03.

The values above are taken from the supplement of paper PMC10849652.
